Drawing on PubChem BioAssay (NCI), this text covers growth for 14 molecules.

The panel holds about 83,000 compounds, 20% with a hit somewhere; the sample as a whole holds those more often.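 Percent growth is the endpoint: 0 to 100 indicates growth inhibition (40 means 60% inhibition), 0 means no net growth, and negative values indicate cell death.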 Unmarked numbers belong to inactive results. Activity calls are given as the source filed them. Rule for the calls: active = growth percent below 10; inactive = the rest.

Some test systems named below: NCI-H23 lung; NCI-H226 lung; NCI-H322M lung; NCI-H460 lung; HOP-92 NSCLC; NCI-H522 lung; A549/ATCC NSCLC; 786-0 renal; COLO 205 colon.
What all share (assay): NCI-60 one-dose screen, 48 h (100 = growth as untreated, 0 = no growth, -100 = all killed)
Conditions in all cases: 10 µM unless noted

For `Cc1cc(Nc2nc(C(=O)Nc3ccccc3)nc3ccccc23)n[nH]1`, the growth in the experiment on NCI-H23 lung was 77.5%; in the experiment with NCI-H226 lung it was 67.1%; in the experiment on NCI-H322M lung, 56.5%; in the experiment with NCI-H460 lung it was 37.6%; in the experiment on HOP-92 NSCLC, 51.2%; in the experiment on NCI-H522 lung, 59%. For the same molecule, the growth in the experiment with A549/ATCC NSCLC was 62.4%; in the experiment with 786-0 renal it was 56.2%; in the experiment with COLO 205 colon, 76%.

As for `CN(C)C/C=C/C(=O)Nc1cc2c(Nc3ccc(F)c(Cl)c3F)ncnc2cc1OCCOC(F)F`, the growth was 26.6% with NCI-H23 lung; 25.1% in the experiment on NCI-H226 lung; 1.96% (active) in the experiment on NCI-H322M lung; 36.6% with NCI-H460 lung; -53.7% (active) in the experiment with HOP-92 NSCLC; -25.7% (active) in the experiment with NCI-H522 lung. Moreover, the growth in the experiment on A549/ATCC NSCLC is 21.8%; in the experiment with 786-0 renal it was 0.67% (active); in the experiment with COLO 205 colon, 20.1%.

On to `O=S(=O)(NCCNc1nccc(-c2c(-c3ccccc3)nc3sccn23)n1)c1ccc(O)cc1`, for which the growth in the experiment with NCI-H23 lung is 50.3%; with NCI-H226 lung, 46%; in the experiment with NCI-H322M lung, 58.2%; in the experiment on NCI-H460 lung, 21.4%; in the experiment on HOP-92 NSCLC it was 61.3%; with NCI-H522 lung it was 65.4%. Besides, the growth in the experiment with A549/ATCC NSCLC was 32.2%; with 786-0 renal, 64.1%; with COLO 205 colon it was 28.5%.

As for `CN(C)CCCNC(=O)C(c1ccccc1)c1ccccc1`, the growth was 93.5% in the experiment on NCI-H23 lung; 106% in the experiment on NCI-H226 lung; 102% with NCI-H322M lung; 112% in the experiment with NCI-H460 lung; 98% in the experiment with HOP-92 NSCLC; 89.9% with NCI-H522 lung. Moreover, the growth with A549/ATCC NSCLC was 89.9%; in the experiment on 786-0 renal, 102%; in the experiment on COLO 205 colon it was 106%.

With `COc1cc(CNC(=O)CCSc2nc3ccccc3c(=O)n2Cc2cc(OC)c(OC)c(OC)c2)cc(OC)c1OC`, the growth with NCI-H23 lung was 51.6%; in the experiment with NCI-H226 lung, 70%; with NCI-H322M lung, 60.1%; with NCI-H460 lung, 13.7%; with HOP-92 NSCLC, 44.6%; in the experiment on NCI-H522 lung, 10.2%. Besides, the growth with 786-0 renal is 56.1%; with COLO 205 colon it was 25.8%.

Turning to `CC(C)(C)OC(=O)N[C@@H](Cc1ccccc1)C(=O)N(Cc1ccccc1)C1(C(=O)NCc2ccccc2)CCN(Cc2ccccc2)CC1`, the growth with NCI-H23 lung was 49.3%; in the experiment on NCI-H226 lung it was 70%; in the experiment with NCI-H322M lung, 64.3%; with NCI-H460 lung, 26.6%; in the experiment with HOP-92 NSCLC, -8.51% (active); with NCI-H522 lung, 43.7%. Also, the growth was 24.8% in the experiment on A549/ATCC NSCLC, 51.7% with 786-0 renal and 16.3% in the experiment with COLO 205 colon.

On to `CCC(C)NCC(=O)O` (stereo not given), for which the growth in the experiment with NCI-H23 lung is 108%; with NCI-H226 lung, 92.6%; in the experiment with NCI-H322M lung, 118%; in the experiment on NCI-H460 lung, 108%; with HOP-92 NSCLC, 109%; in the experiment on NCI-H522 lung, 78.7%. The growth in the experiment with A549/ATCC NSCLC is 105%; in the experiment with 786-0 renal it was 103%; in the experiment with COLO 205 colon it was 107%.

`C=C1C(=O)O[C@H]2[C@H]1CC/C(COC(=O)NCCc1ccc(Br)cc1)=C\CC[C@@]1(C)O[C@@H]21`: the growth was 62.6% in the experiment with NCI-H23 lung; 13.2% with NCI-H226 lung; 85.4% with NCI-H322M lung; 61.2% in the experiment on NCI-H460 lung; 33.6% with HOP-92 NSCLC; -52.1% (active) in the experiment on NCI-H522 lung. Further, the growth with A549/ATCC NSCLC was 77.8%; with 786-0 renal, -52.9% (active); in the experiment with COLO 205 colon it was -25.3% (active).

With `COc1ccc2c(c1)C(=O)/C(=C/c1ccc(O)cc1)O2`, the growth in the experiment on NCI-H23 lung is 93.9%; with NCI-H226 lung, 78.2%; with NCI-H322M lung, 86.6%; in the experiment with NCI-H460 lung, 91.2%; in the experiment with HOP-92 NSCLC it was -40% (active); with NCI-H522 lung it was -97.9% (active). Besides, the growth was 91.8% in the experiment on A549/ATCC NSCLC, 101% in the experiment with 786-0 renal and 24.8% in the experiment on COLO 205 colon.

For `COc1cc(OC)c(C(=O)/C=C/c2ccc(C(F)(F)F)cc2)c(OC)c1`, the growth was 42.3% in the experiment with NCI-H23 lung; 64.7% with NCI-H226 lung; 62% in the experiment on NCI-H322M lung; 23.1% in the experiment with NCI-H460 lung; 96.8% with HOP-92 NSCLC; 28.8% in the experiment with NCI-H522 lung. Also, the growth in the experiment on A549/ATCC NSCLC is 53.5%; with 786-0 renal, 45.4%; with COLO 205 colon, 86.9%.

Regarding `CC(C)CCC[C@@H](C)[C@H]1CC[C@H]2[C@@H]3CC[C@H]4C/C(=N/O)CC[C@]4(C)[C@H]3CC[C@]12C`, the growth with NCI-H23 lung was 107%; in the experiment on NCI-H226 lung it was 92.1%; in the experiment on NCI-H322M lung, 103%; in the experiment on NCI-H460 lung, 106%; with HOP-92 NSCLC it was 101%; in the experiment on NCI-H522 lung, 104%. The results for the growth in the experiment on A549/ATCC NSCLC, with 786-0 renal and with COLO 205 colon were 73.1%, 102% and 108%, respectively.

For the molecule `COC(=O)[C@H]1[C@H](OC)[C@@H](OC(=O)/C=C/c2ccncc2)CC2CN3CCc4c([nH]c5cc(OC)ccc45)[C@@H]3C[C@@H]21` (stereo not given in full), the growth was 97% in the experiment with NCI-H23 lung; 73.7% with NCI-H226 lung; 78.4% in the experiment with NCI-H322M lung; 92.5% with NCI-H460 lung; 1.2% (active) with HOP-92 NSCLC; 72% with NCI-H522 lung. The growth is 82.9% in the experiment on A549/ATCC NSCLC, 83.5% with 786-0 renal and 79.2% in the experiment on COLO 205 colon.

On to `Cc1ccc2c(c1)ncn2-c1ncnc2c1CC(C)c1ccccc1N2C` (stereo not given), for which the growth is 24% in the experiment on NCI-H23 lung; 54.2% in the experiment on NCI-H226 lung; 61.3% with NCI-H322M lung; 3.26% (active) in the experiment on NCI-H460 lung; 24% in the experiment with HOP-92 NSCLC; -22.8% (active) in the experiment with NCI-H522 lung. For the same molecule, the growth was 23.5% with A549/ATCC NSCLC, 24.9% in the experiment with 786-0 renal and -33.4% (active) in the experiment with COLO 205 colon.

Consider `CCCCCCC[C@@H](O)CC(=O)N[C@H](CCCCN)C(=O)N[C@H](Cc1c[nH]c2ccccc12)C(=O)NC(CCCCN)C(=O)N[C@H](CC(C)C)C(=O)N[C@H](Cc1ccccc1)C(=O)N[C@H](CCCCN)C(=O)N[C@H](CCCCN)C(=O)N[C@H](CC(C)C)C(=O)N1CCCC1C(=O)N[C@H](CCCCN)C(=O)N[C@H](Cc1ccccc1)C(=O)N[C@H](CC(C)C)C(=O)N[C@H](Cc1c[nH]cn1)C(=O)N[C@H](CC(C)C)C(=O)N[C@H](C)C(=O)N[C@H](CCCCN)C(=O)N[C@H](CCCCN)C(=O)N[C@H](Cc1ccccc1)C(=O)O` (stereo not given in full), for which the growth in the experiment with NCI-H23 lung was -41.6% (active); in the experiment on NCI-H226 lung, -21.3% (active); in the experiment with NCI-H322M lung it was -71.9% (active); in the experiment with NCI-H460 lung, -25.4% (active); with HOP-92 NSCLC it was -54.4% (active); with NCI-H522 lung, -48.8% (active). Also, the values for the growth in the experiment with A549/ATCC NSCLC, with 786-0 renal and in the experiment on COLO 205 colon were -47.3% (active), -34.4% (active) and -47.6% (active), respectively.
